Test results as given in ChEMBL document CHEMBL1201862, “PubChem BioAssay data set” (2004).
The campaign covered roughly 400,000 compounds. About 2,100 (0.53%) were called active. Another 14% or so got no clear call; they are omitted. How the calls were made is not given here. What follows is part of a selection rich in actives, with near analogues and random picks from the rest.

target: Ataxin-2 (Homo sapiens) (UniProt Q99700); assay: qHTS for Inhibitors of ATXN expression.; type: functional
Sequence (Q99700 whole entry): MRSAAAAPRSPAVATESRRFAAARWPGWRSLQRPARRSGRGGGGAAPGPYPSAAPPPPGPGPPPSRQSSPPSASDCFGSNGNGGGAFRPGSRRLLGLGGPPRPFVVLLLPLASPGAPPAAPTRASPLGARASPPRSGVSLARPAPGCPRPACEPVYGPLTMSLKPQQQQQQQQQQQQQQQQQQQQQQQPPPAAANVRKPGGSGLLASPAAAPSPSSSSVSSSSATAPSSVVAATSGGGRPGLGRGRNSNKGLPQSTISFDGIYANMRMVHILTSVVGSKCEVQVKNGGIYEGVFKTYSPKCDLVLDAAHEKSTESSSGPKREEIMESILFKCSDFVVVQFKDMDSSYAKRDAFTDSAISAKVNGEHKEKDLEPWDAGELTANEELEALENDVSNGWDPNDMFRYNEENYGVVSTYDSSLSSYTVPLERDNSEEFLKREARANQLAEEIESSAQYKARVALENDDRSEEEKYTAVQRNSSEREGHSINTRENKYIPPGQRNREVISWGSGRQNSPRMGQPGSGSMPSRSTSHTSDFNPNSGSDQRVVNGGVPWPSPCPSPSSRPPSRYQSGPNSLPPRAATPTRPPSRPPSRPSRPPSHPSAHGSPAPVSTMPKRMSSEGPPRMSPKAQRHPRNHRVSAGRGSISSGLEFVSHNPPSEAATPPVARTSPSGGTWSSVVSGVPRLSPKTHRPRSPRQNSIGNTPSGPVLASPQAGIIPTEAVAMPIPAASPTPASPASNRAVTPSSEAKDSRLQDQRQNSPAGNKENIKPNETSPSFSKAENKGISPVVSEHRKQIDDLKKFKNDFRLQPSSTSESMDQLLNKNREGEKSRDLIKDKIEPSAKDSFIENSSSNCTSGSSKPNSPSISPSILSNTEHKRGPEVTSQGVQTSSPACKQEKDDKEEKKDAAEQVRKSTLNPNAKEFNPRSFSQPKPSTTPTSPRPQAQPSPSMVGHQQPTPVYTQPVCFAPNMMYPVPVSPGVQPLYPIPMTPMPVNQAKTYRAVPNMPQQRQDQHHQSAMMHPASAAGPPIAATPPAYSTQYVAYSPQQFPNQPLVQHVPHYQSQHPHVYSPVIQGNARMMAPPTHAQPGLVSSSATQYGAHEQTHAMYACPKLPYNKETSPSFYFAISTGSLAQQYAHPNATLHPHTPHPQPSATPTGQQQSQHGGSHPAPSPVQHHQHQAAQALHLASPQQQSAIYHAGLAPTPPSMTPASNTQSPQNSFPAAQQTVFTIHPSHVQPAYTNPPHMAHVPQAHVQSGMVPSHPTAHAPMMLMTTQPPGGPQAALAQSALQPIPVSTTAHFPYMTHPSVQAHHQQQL

SMILES | Potency
CCO/C(O)=C1/C(CC)=Nc2ccccc2N=C1NS(=O)(=O)c1cccc(C(C)=O)c1 | inactive
Cc1ccc(Sc2nc3ccc(C)cn3c(=O)c2/C=N/O)cc1 | inactive
CC(C)Cc1ccc(C(C)C(=O)Nc2ncccn2)cc1 (stereo unspecified) | inactive
CCCCn1c(N)c(N(CC)C(=O)c2cc(OC)cc(OC)c2)c(=O)[nH]c1=O | inactive
Cc1ccc(-n2nc3c(N4CCCC(C(=O)NCCc5ccccc5)C4)nnc(C)c3c2C)cc1 (stereo unspecified) | 20 µM (active)
O=C(NCCO)/C(=C\c1ccco1)NC(=O)c1cccs1 | inactive
CC(c1ccon1)N(C)C(=O)c1cnn(-c2ncc3c(n2)-c2ccccc2CC3)c1C1CC1 (stereo unspecified) | inactive
CC(C)Cn1c(N)c(C(=O)COC(=O)c2cc3ccccc3cc2O)c(=O)n(C)c1=O | inactive
CCn1nc(NC(=O)C(C)C)c2cc3cccc(C)c3nc21 | inactive
COc1ccc(C)c2sc(N(CCCN(C)C)C(=O)c3ccc(S(=O)(=O)N4CCc5ccccc5C4)cc3)nc12 | 22.4 µM (active)
CCCCNc1c(-c2ccc(OC)c(Sc3ccc(OC)cc3)c2)nc2cnccn12 | inactive
CCc1ccccc1N1C(=O)[C@@H]2Cc3ccccc3CN2C1=O | inactive
Cc1cccc(/C=N/c2sc3c(c2C#N)CCN(Cc2ccccc2)C3)c1O | inactive
COc1ccc(-n2nc3c(N4CCCC(C(=O)NCc5ccc(C)cc5)C4)nnc(C)c3c2C)cc1 (stereo unspecified) | 17.8 µM (active)
CC1CC(=O)Nc2ccccc2N1C(=O)COc1ccccc1C(N)=O (stereo unspecified) | inactive
O=C(Nc1ccccc1)Nc1ccc2ncoc2c1 | inactive
COc1ccc(-c2cnc(C(N)=O)c(O)n2)cc1 | inactive
COCCCn1/c(=N/C(=O)c2ccncc2)c(C#N)cc2c(=O)n3cccc(C)c3nc21 | inactive
CC(Oc1ccc(Cl)cc1)C(=O)Nc1sccc1C(N)=O (stereo unspecified) | inactive
CCCS(=O)(=O)N1CCN=C1SCc1ccc(C)cc1 | inactive
CNC(=O)/C(C#N)=C/c1c(N2CCN(c3ccc(OC)cc3)CC2)nc2c(C)cccn2c1=O | inactive
CCCCOc1ccc(C(=O)C(CN2CCOCC2)c2ccccc2)cc1 (stereo unspecified) | 39.8 µM (active)

SMILES | Potency
CCOc1cc(/C=N/NC(=O)Nc2ccccc2)ccc1O | inactive
O=C(NN=Cc1cc([N+](=O)[O-])ccc1O)c1cccc2ccccc12 | 33.6 µM (active)
CCCN(CCC)CC(O)Cn1cc(/C=C/C(=O)c2ccc(Br)cc2)c2ccccc21 (stereo unspecified) | inactive
CCCn1nc(NC(=O)CC(C)C)c2cc3cccc(C)c3nc21 | inactive
COc1cc2cc(C(=O)N3CCN(Cc4ccc5c(c4)OCO5)CC3)c(=O)oc2cc1OC | inactive
OCCCc1nc2n(n1)C(c1cccc(Cl)c1)C=C(c1ccccc1)N2 (stereo unspecified) | inactive
COc1ccc(Cl)cc1NC(=O)CN(c1cc(C)cc(C)c1)S(=O)(=O)c1c(C)n[nH]c1C | 35.5 µM (active)
O=C(Cn1ncc(Cl)c(Cl)c1=O)N1CCN(Cc2ccccc2)CC1 | 39.8 µM (active)
COc1ccc([N+](=O)[O-])c(S(=O)(=O)c2ccc(Cl)cc2)n1 | 14.1 µM (active)
O=C(C[C@H]1C[C@H](C(=O)N2CCCCC2)[C@@]2(CCc3ccccc3)c3[nH]c4ccc(Cl)cc4c3CCN2C1=O)NCCCn1ccnc1 | 28.2 µM (active)
c1ccc(-c2cn3nc4c(nc3n2)CCCC4)cc1 | inactive
Cc1ccc2cccc(OCC(=O)Nc3ccc4c(c3)OCO4)c2n1 | inactive
CN1CCN(c2ccc(Cl)cc2NC(=O)/C=C/c2ccc(F)cc2)CC1 | inactive
Cc1ccc(C)c(CSc2cn(CCNC(=O)c3cccs3)c3ccccc23)c1 | 31.6 µM (active)
CC1C(C#N)=C(SCC(N)=O)N=C2CC(C)(C)CC(O)=C21 (stereo unspecified) | inactive
O=C(O)c1ccc(CN2C(=O)c3cccc4c([N+](=O)[O-])ccc(c34)C2=O)cc1 | inactive
Cc1ccc2nc3c(cc(C(=O)NCCc4ccccc4)c(=N)n3CCCN3CCOCC3)c(=O)n2c1 | inactive
CC1(C)C(=O)Nc2ccccc2N1C(=O)COC(=O)Cc1ccc(Cl)c(Cl)c1 | inactive
CC(C)N1C(=O)S/C(=C\c2ccc(-c3ccc(Cl)c(C(=O)O)c3)o2)C1=O | inactive
CC(C(=O)Nc1nc(-c2ccc(F)c(F)c2)cs1)N1C(=O)C2CC=CCC2C1=O (stereo unspecified) | inactive
O=C(O)c1cccc(CSc2nnc(-c3cccnc3)o2)c1 | inactive
COc1cccc(NC(=O)N2CCCC2C(=O)NCc2ccccc2F)c1 (stereo unspecified) | inactive

SMILES | Potency
COc1ccc(OCCC(=O)NCCN2CCOCC2)cc1 | inactive
CC(=O)N(CC(=O)Nc1nn(-c2ccccc2)nc1C(N)=O)Cc1ccccc1 | 39.8 µM (active)
O=C(Cc1ccccc1F)Nc1ccccc1-c1ccccc1 | inactive
O=C1OC(C(=O)Nc2ccc(Cl)c(C(F)(F)F)c2)Cc2ccccc21 (stereo unspecified) | inactive
O=C(CN1C(=O)NC2(CCCCC2)C1=O)Nc1ccc2c(c1)CCC2 | 28.2 µM (active)
Cc1cc(NC(=O)CSc2nc3c(C)cccc3cc2C#N)no1 | inactive
Cc1cc(SCC(=O)Nc2cccnc2Cl)nc2ccccc12 | inactive
C=CCn1c(=N)c(C(=O)NCCCOC)cc2c(=O)n3ccccc3nc21 | inactive
CCOc1ccccc1C(=O)N(Cc1ccccc1)Cc1cc2cc3c(cc2nc1O)OCCO3 | 35.5 µM (active)
O=C(O)c1ccc(NS(=O)(=O)c2ccc(NC(=O)c3ccccc3Cl)cc2)cc1 | inactive
CCN(CC)c1ccc(-n2nc3cc(C)c(NC(=O)c4ccccc4F)cc3n2)cc1 | inactive
Cc1ccc(C)c(OC(=O)c2cccnc2)c1 | inactive
COc1ccc(NC(=O)CN2CCN(CC(=O)Nc3ccc(OC)cc3)CC2)cc1 | inactive
Cc1ccc2nc(N3CCN(C(=O)CCC(=O)O)CC3)nc(-c3ccccc3)c2c1 | inactive
CCN(CC)CCNC(=O)c1cc2c(-c3ccc(Cl)cc3)nn(C)c2s1 | 22.4 µM (active)
Cc1ccc(S(=O)(=O)CCC(=O)OCCOc2ccc(Br)cc2)cc1 | inactive
O=C1/C(=C/c2ccco2)Oc2c1ccc(O)c2CN1CCCCC1 | inactive
COc1cc2nc(/C=C/c3ccc(N(C)C)cc3)sc2cc1SC | inactive
CCCCn1c(=O)nc2n(-c3ccccc3)c3ccccc3cc-2c1=O | inactive
O=C(O)COc1ccc(/C=C/c2nc3ccc([N+](=O)[O-])cc3s2)cc1 | inactive
CCOC(=O)c1nc(S(C)(=O)=O)ncc1Cl | 39.8 µM (active)
CCC(=O)c1cc2c(C)cc(=O)oc2c(C)c1O | inactive
